In the supplement of paper PMC6555819:

Key:
Experiment in all cases: PBM binding z-score (relative to random genomic background probes); higher = stronger binding; sequences stand for … in GC…GCGATTGACAGCGTAGAATGAAGG
[1] = system: FXR:RXRa (NR concentration 270 nM, RXRa partner concentration 90 nM)
In short: (§1)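 Random background probes are the reference for binding z-scores. These scores derive from regression-normalized fluorescence on custom Agilent 4×180K protein-binding microarrays incubated 1 h with ligand-free nuclear receptor dimers. Binding was detected with antibodies against each partner (one per run).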

[2] = system: LXRa:RXRa (NR concentration 270 nM, RXRa partner concentration 90 nM)
In short: as §1

[3] = system: LXRa homodimer (NR concentration 270 nM)
In short: as §1

[4] = system: LXRb:RXRa (NR concentration 270 nM, RXRa partner concentration 90 nM)
In short: as §1

[5] = system: LXRb homodimer (NR concentration 270 nM)
In short: as §1

[6] = system: PPARa:RXRa (NR concentration 270 nM, RXRa partner concentration 90 nM)
In short: as §1

[7] = system: PPARg:RXRa (NR concentration 180 nM, RXRa partner concentration 90 nM)
In short: as §1

[8] = system: PPARg:RXRa 270nM:90nM, anti-RXR (NR concentration 270 nM, RXRa partner concentration 90 nM)
In short: as §1

[9] = system: PPARg:RXRa 30nM:10nM, anti-RXR (NR concentration 30 nM, RXRa partner concentration 10 nM)
In short: as §1

[10] = system: PPARg:RXRa 90nM:30nM, anti-RXR (NR concentration 90 nM, RXRa partner concentration 30 nM)
In short: as §1

[11] = system: PPARg:RXRa DBDmut IVT, anti-RXR (DBD mutation: RXRa K156A/R161A, NR concentration 270 nM, RXRa partner concentration 90 nM)
In short: as §1

[12] = system: PPARg:RXRa IVT, anti-PPARg (NR concentration 270 nM, RXRa partner concentration 90 nM)
In short: as §1

[13] = system: PPARg DBDmut:RXRa IVT, anti-PPARg (DBD mutation: PPARg1 K132A/R137A, NR concentration 270 nM, RXRa partner concentration 90 nM)
In short: as §1

[14] = system: PPARg DBDmut IVT, anti-PPARg (DBD mutation: PPARg1 K132A/R137A, NR concentration 270 nM)
In short: as §1

[15] = system: PPARg homodimer (NR concentration 180 nM)
In short: as §1

[16] = system: PXR:RXRa (NR concentration 270 nM, RXRa partner concentration 90 nM)
In short: as §1

[17] = system: PXR homodimer (NR concentration 270 nM)
In short: as §1

[18] = system: RARa:RXR (NR concentration 270 nM, RXRa partner concentration 90 nM)
In short: as §1

[19] = system: RARa homodimer (NR concentration 270 nM)
In short: as §1

[20] = system: RARb:RXRa (NR concentration 270 nM, RXRa partner concentration 90 nM)
In short: as §1

Sequence	PBM binding z-score [1]	PBM binding z-score [2]	PBM binding z-score [3]	PBM binding z-score [4]	PBM binding z-score [5]	PBM binding z-score [6]	PBM binding z-score [7]	PBM binding z-score [8]	PBM binding z-score [9]	PBM binding z-score [10]	PBM binding z-score [11]	PBM binding z-score [12]	PBM binding z-score [13]	PBM binding z-score [14]	PBM binding z-score [15]	PBM binding z-score [16]	PBM binding z-score [17]	PBM binding z-score [18]	PBM binding z-score [19]	PBM binding z-score [20]
ATCTCTAGGTAAGACTCAGTTAAGTGAAGAACGC	0.573	0.359	0.508	0.191	0.75	0.00438	0.0664	-0.0342	0.242	-0.00989	1.7	1.21	0.936	1.52	0.709	0.115	0.648	0.211	1.29	0.0635
CTCGAAAGGTCGGTTGAGGTGAGTCTACGGATAA	2.75	1.97	-0.215	1.29	-0.179	2.62	0.161	1.13	0.171	0.803	0.22	0.948	-0.0486	-0.386	1.13	3.39	-0.0836	2.2	-0.523	2.97
CCTTACGGGTCAAGGTTACAGCACGGGTGGTACG	5.94	3.96	0.209	2.99	-0.186	5.24	5.13	5.27	2.14	3.87	2.05	3.96	0.601	-0.0526	1.7	3.4	-0.0469	4.47	0.176	4.45
GGAACGAGGGCAAACTTGATAGCATCTGTCGACG	1.14	0.523	-0.0239	0.598	-0.25	2.18	1.54	1.87	0.362	1.16	4.42	3.21	0.0378	-0.343	0.366	0.618	0.169	0.525	-0.264	2.16
ATCTCTAGGTGACCAAGTTCAGTGAATGCCGAAC	0.185	0.357	0.0777	0.467	0.278	1.9	1.99	1.7	0.308	1.05	5.31	4.76	1.66	1.14	0.611	2.17	1.7	0.763	-0.118	1.7
CCTATTAGTTGCCCATAAGGGCAACCGAAGCTCG	0.523	0.339	0.425	0.645	0.866	0.517	0.154	0.281	-0.263	0.0446	-0.00448	0.926	0.125	1.13	0.921	0.597	0.552	0.824	1.45	1.29
TATGCTAGGTCAGTTGGTCAGCTAACGAGCTGCC	0.676	1.92	0.835	0.423	1.02	1.46	1.17	1.26	0.0933	0.733	1.61	2.75	1.5	0.759	0.0439	0.247	-0.553	0.47	-0.649	3.04
TCTTGTAGATCAATAGAGGTTAATAAAGTGCGCT	0.771	5.4	0.943	3.5	-0.00633	1.72	0.484	1.59	2.72	2.15	1.47	1.13	0.628	0.945	0.295	2.84	0.364	1.63	0.341	0.772
CCTATTAGTTGACGATAAGGGCAACCGAAGCTCG	0.29	0.114	-0.102	0.152	0.201	0.204	0.482	0.0797	0.0506	0.157	0.107	-0.036	0.257	0.471	1.85	0.261	0.241	0.847	1.05	1.33
CTAGACAGGTGAAAGGTAACTCAGTCTGGTACGC	0.53	0.864	-0.332	0.732	-0.56	3.4	6.11	6.66	5.12	6.47	1.94	3.43	0.142	0.0221	0.635	0.951	-0.397	1.91	-0.0814	1.22
GTACCAAGGTGAATAGGTCGATGATGAGTAGGCG	0.682	0.499	-0.251	0.484	-0.293	1.89	1.69	1.53	0.803	1.28	1.55	2.61	0.551	-0.172	1.08	0.477	0.109	1.13	0.983	2.01
ACTACAGGGTCACTAGGCCAGAGTAGGTACGAAT	6.17	3.51	-0.237	3.18	0.0917	5.65	7.54	5.96	2.62	5.05	3.3	5.46	1.45	0.752	2.24	2.67	0.0574	3.53	0.377	4.19
CCGACTGGGGCATAAGGTTACCATAAGCCAGCCC	0.197	1.68	-0.354	0.645	-1.33	1.75	2.29	3.15	0.853	2.5	2.93	3.01	-0.979	-1.34	0.447	0.164	-0.32	1.11	-0.464	1.66
